Records with an inconclusive call do not appear. The source made the active and inactive calls. Calls come from the whole dose curve; as a rule, active = well fitted inhibition curve with a large enough effect; inconclusive = small, poorly fitted or top-dose-only effect; inactive = flat fitted curve, though single readings scatter. Numbered stars: 1 amine (or outer) side, 2 acyl side, 3 side chain; on linkers, the order of the positions; unused ones are H or OH. Bridge positions count the residues as written; N and C are the ends. Square brackets hold non-standard residues; d marks the D form. Peptide text beside a SMILES is read from it. * marks the point of attachment. ξ: configuration not given here. ΔAla(Z-3-ureido) = NC(=O)N/C=C(\N)C(=O)O; X2 = NC1=NC(O)CC(C(N[*:1])C(=O)[*:2])N1; ξβ3hOrn = NCCCC(N)CC(=O)*; Dap = NC[CH](N)C(=O)O
How the values were obtained:
[1] = molecular target: Luciferin 4-monooxygenase (Photinus pyralis) (UniProt P08659); experiment: Biochemical firefly luciferase enzyme assay for NPC (AID 624030);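 note: purified P. pyralis luciferase at 10 nM with luciferin and ATP substrate; nearly all actives have a fitted effect of over 70% in size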; conditions: purified P. pyralis luciferase, luminescence, 5 min; series mostly up to 58.6 µM
Summary of the method: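 Purified P. pyralis luciferase at 10 nM in 50 mM Tris Acetate (final), luminescence read within 5 minutes of enzyme addition to compounds. Activity normalised to PTC124 versus DMSO; concentration-response curves classed by r2, magnitude and activity.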

[2] = test system: 3D7; experiment: qHTS profiling for inhibitors of Plasmodium falciparum proliferation (AID 504749); note: nearly all actives have a fitted effect of over 60% in size; conditions: P. falciparum in erythrocytes, SYBR Green DNA, 72 h; series mostly up to 28.7 µM
Summary of the method: (§1)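 P. falciparum-infected erythrocytes (0.3% parasitemia, 2.5% hematocrit) incubated with compound 72 h at 37 C, 5% CO2. Parasite DNA detected by SYBR Green after lysis, overnight at room temperature; normalised to 0.29 uM artemisinin and DMSO.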

[3] = test system: AS120; experiment: as above; conditions: P. falciparum in erythrocytes, SYBR Green DNA, 72 h; series mostly up to 28.7 µM
Summary of the method: as §1

[4] = test system: ATS95; experiment: as above; conditions: P. falciparum in erythrocytes, SYBR Green DNA, 72 h; series mostly up to 28.7 µM
Summary of the method: as §1

[5] = test system: CP191; experiment: as above; conditions: P. falciparum in erythrocytes, SYBR Green DNA, 72 h; series mostly up to 28.7 µM
Summary of the method: as §1

[6] = test system: CP211; experiment: as above; conditions: P. falciparum in erythrocytes, SYBR Green DNA, 72 h; series mostly up to 28.7 µM
Summary of the method: as §1

[7] = test system: CP247; experiment: as above; conditions: P. falciparum in erythrocytes, SYBR Green DNA, 72 h; series mostly up to 28.7 µM
Summary of the method: as §1

[8] = test system: CP250; experiment: as above; conditions: P. falciparum in erythrocytes, SYBR Green DNA, 72 h; series mostly up to 28.7 µM
Summary of the method: as §1

[9] = test system: CP262; experiment: as above; conditions: P. falciparum in erythrocytes, SYBR Green DNA, 72 h; series mostly up to 28.7 µM
Summary of the method: as §1

[10] = test system: CP297; experiment: as above; conditions: P. falciparum in erythrocytes, SYBR Green DNA, 72 h; series mostly up to 28.7 µM
Summary of the method: as §1

[11] = test system: CP335; experiment: as above; conditions: P. falciparum in erythrocytes, SYBR Green DNA, 72 h; series mostly up to 28.7 µM
Summary of the method: as §1

[12] = test system: Dd2; experiment: as above; conditions: P. falciparum in erythrocytes, SYBR Green DNA, 72 h; series mostly up to 28.7 µM
Summary of the method: as §1

[13] = test system: ECU; experiment: as above; conditions: P. falciparum in erythrocytes, SYBR Green DNA, 72 h; series mostly up to 28.7 µM
Summary of the method: as §1

[14] = test system: GB4; experiment: as above; conditions: P. falciparum in erythrocytes, SYBR Green DNA, 72 h; series mostly up to 28.7 µM
Summary of the method: as §1

[15] = test system: N140; experiment: as above; conditions: P. falciparum in erythrocytes, SYBR Green DNA, 72 h; series mostly up to 28.7 µM
Summary of the method: as §1

[16] = test system: P93_24; experiment: as above; conditions: P. falciparum in erythrocytes, SYBR Green DNA, 72 h; series mostly up to 28.7 µM
Summary of the method: as §1

[17] = test system: PAD; experiment: as above; conditions: P. falciparum in erythrocytes, SYBR Green DNA, 72 h; series mostly up to 28.7 µM
Summary of the method: as §1

[18] = test system: SC27B; experiment: as above; conditions: P. falciparum in erythrocytes, SYBR Green DNA, 72 h; series mostly up to 28.7 µM
Summary of the method: as §1

[19] = test system: TAB113; experiment: as above; conditions: P. falciparum in erythrocytes, SYBR Green DNA, 72 h; series mostly up to 28.7 µM
Summary of the method: as §1

[20] = test system: TAB165; experiment: as above; conditions: P. falciparum in erythrocytes, SYBR Green DNA, 72 h; series mostly up to 28.7 µM
Summary of the method: as §1

Measured: Potency

Luciferin 4-monooxygenase (Photinus pyralis), sequence (P08659 whole entry, looked up): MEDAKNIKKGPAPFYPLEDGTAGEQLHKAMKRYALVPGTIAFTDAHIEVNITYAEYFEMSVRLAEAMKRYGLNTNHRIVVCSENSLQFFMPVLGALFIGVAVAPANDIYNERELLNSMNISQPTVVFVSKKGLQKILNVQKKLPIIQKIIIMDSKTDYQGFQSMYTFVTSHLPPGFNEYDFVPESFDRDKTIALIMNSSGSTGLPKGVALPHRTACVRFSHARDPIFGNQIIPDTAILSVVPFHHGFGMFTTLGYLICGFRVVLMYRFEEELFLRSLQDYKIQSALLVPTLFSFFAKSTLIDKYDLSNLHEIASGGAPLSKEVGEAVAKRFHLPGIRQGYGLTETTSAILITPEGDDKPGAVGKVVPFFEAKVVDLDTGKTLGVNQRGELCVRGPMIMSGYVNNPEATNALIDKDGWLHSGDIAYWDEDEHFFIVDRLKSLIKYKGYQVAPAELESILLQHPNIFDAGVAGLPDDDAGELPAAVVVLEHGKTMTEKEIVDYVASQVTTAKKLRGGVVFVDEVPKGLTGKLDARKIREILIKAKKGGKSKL

NC(=O)CCC1NC(=O)C(Cc2ccccc2)NC(=O)C(Cc2ccc(O)cc2)NC(=O)CCSSCC(C(=O)N2CCCC2C(=O)NC(CCCN=C(N)N)C(=O)NCC(N)=O)NC(=O)C(CC(N)=O)NC1=O (configuration not stated)
inactive: all assays above

CC(C)CC(NC(=O)C(COC(C)(C)C)NC(=O)C(Cc1ccc(O)cc1)NC(=O)C(CO)NC(=O)C(Cc1c[nH]c2ccccc12)NC(=O)C(Cc1cnc[nH]1)NC(=O)C1CCC(=O)N1)C(=O)NC(CCCN=C(N)N)C(=O)N1CCCC1C(=O)NNC(N)=O (configuration not stated)
not listed: [19]
inactive: all other assays above

CCC(C)C1NC(=O)C(Cc2ccc(O)cc2)NC(=O)C(N)CSSCC(C(=O)N2CCCC2C(=O)NC(CC(C)C)C(=O)NCC(N)=O)NC(=O)C(CC(N)=O)NC(=O)C(CCC(N)=O)NC1=O (configuration not stated)
not listed: [7]
inactive: all other assays above

NCCCC(N)CC(=O)NC1CNC(=O)C(C2CC(O)N=C(N)N2)NC(=O)/C(=C/NC(N)=O)NC(=O)C(CO)NC(=O)C(CO)NC1=O (stereo not drawn) (ξβ3hOrn-[Dap]SS[ΔAla(Z-3-ureido)][X2]; lactam 1-C; configuration not given here)
not listed: [4]
inactive: all other assays above
